# Rows were chosen to be rich in hits. Some 4.6% of all compounds tested hit in one or more screens of this group.
# D1 PAM – Potentiators of Human D1 Dopamine Receptor: qHTS; D(1A) dopamine receptor (Homo sapiens), P21728; HEK293 TREx D1 cells, calcium flux, dopamine EC20 potentiation; potentiation, % at 10 µM; hit rate 0.036% among 360,000; in the data active = potentiation above about 30%; note: 0% is about no effect
# Target sequence (P21728 whole entry, looked up): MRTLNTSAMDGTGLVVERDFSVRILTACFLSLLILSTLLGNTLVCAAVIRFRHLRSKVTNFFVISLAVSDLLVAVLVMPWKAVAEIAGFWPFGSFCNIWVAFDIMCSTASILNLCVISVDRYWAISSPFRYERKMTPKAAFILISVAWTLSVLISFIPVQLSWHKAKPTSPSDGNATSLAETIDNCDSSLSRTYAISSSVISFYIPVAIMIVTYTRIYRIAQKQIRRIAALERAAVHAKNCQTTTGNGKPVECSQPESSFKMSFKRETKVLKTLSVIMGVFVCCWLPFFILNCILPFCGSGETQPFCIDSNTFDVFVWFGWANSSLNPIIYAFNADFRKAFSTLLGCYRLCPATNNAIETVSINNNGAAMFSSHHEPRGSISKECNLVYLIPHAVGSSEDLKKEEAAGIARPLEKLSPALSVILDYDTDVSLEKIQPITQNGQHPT
# TRHR agonist – qHTS for Small Molecule Agonists and Allosteric Enhancers of Human TRH Receptor: Primary Screen for Agonists; AID 493084, 2011; hit rate 0.18% among 360,000; TRHR cells, calcium flux fluo-8, FDSS agonist mode; activation, % at 2 µM; in the data active = activation above about 30%; note: 0% is about no effect
#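 In this calcium-flux screen, cells bearing human TRHR are dye-loaded with fluo-8, baselined for 10 cycles, then exposed to library compounds; positive kinetic calcium responses during the agonist phase mark hits, with TRH as control.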
# Epigenetic derep – Quantitative High-Throughput Screen for Regulators of Epigenetic Control; murine LDR cells, GFP reporter derepression, 30 h; Potency, µM (series often up to 53.9 µM), inactives show at the highest dose GFP activation, usual class: activators; AID 1865, 2009; hit rate 0.2% among 280,000; note: potency is the fitted concentration of half-maximal effect; % of control where 0% means no effect; nearly all actives have a fitted effect of over 60% in size
#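 GFP-positive cell count by laser-scanning cytometry (objects 20–120 um) after 30 h, 37 C compound exposure of murine LDR cells; reporter is CMV-GFP integrated at a silenced locus, inducible by HDAC or DNMT inhibitors.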
# D1 antag – Antagonist of Human D 1 Dopamine Receptor: qHTS. activity change, negative = inhibition, % at 10 µM. HEK293 TREx D1 cells, calcium flux, dopamine EC80; stronger effect = lower value. AID 504652, 2011. hit rate 3.2% among 360,000; in the data active = activity change below about -30%; note: % is set by controls: 0 for no effect and ±100 for the full control effect
#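 Inducible Hek293 Trex D1 cells (tetracycline, overnight, 30 C). Calcium dye 30–90 min RT. Antagonist mode: EC80 dopamine added after 180 s compound read.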
# D1 ag – Allosteric Agonists of the Human D1 Dopamine Receptor: qHTS; hit rate 1% among 360,000; activation, % at 2 µM; HEK293 T-REx D1 cells, calcium flux, agonist mode; in the data active = activation above about 30%; note: 0% is about no effect
#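 Agonism was scored from calcium flux recorded over 180 s (1 read/s) after pintool compound addition, following a 10-cycle baseline. Cells were inducible force-coupled HEK293 TREx D1, plated overnight at 30 C and loaded with no-wash calcium dye.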
# TRHR PAM – qHTS for Small Molecule Agonists and Allosteric Enhancers of Human TRH Receptor: Primary Screen for Enhancers. hit rate 0.66% among 360,000. enhancement, % at 2 µM. Thyrotropin-releasing hormone receptor (Homo sapiens), P34981. TRHR cells, fluo-8 calcium fluorescence, EC20 TRH enhancement; in the data active = enhancement above about 30%; note: 0% is about no effect
#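 TRHR-expressing cells loaded with fluo-8 calcium dye were read kinetically (ex 480/em 530) during compound addition, then stimulated with an EC20 of TRH (10 nM final). Enhancement of the Gq-mediated intracellular calcium response was scored.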
# C127i cell count – Parental Cell Counter Screen Assay for Epigenetic Modulators: Hit Validation; AID 493065, 2011; mouse c127i parental cells, fluorescent cell count, 30 h; shares compounds with Epigenetic derep; hit rate 20% among 60; Potency, µM, without a hit: top-dose fluorescent cell count, hits mostly activators
# HCC4017 tox – HCC4017 Cell Viability Secondary Assay for qHTS Assay for Epigenetic Modulators; shares compounds with Epigenetic derep; HCC4017 NSCLC viability, CellTiter-Glo ATP luminescence, 72 h; Potency, µM (doses to about 46.1 µM), for inactives: at the highest dose activity change, negative = cytotoxicity, usual class: cytotoxic; hit rate 30% among 45; AID 493071, 2011
# H358 viab – H358 Cell Viability Secondary Assay for qHTS Assay for Epigenetic Modulators: Round 2. hit rate 30% among 45. shares compounds with Epigenetic derep. AID 493074, 2011. H358 NSCLC viability, ATP luminescence, 72 h. Potency, µM (doses to about 46.1 µM), for the others: at the top dose activity change, negative = viability loss, most hits filed as cytotoxic
# Numbers without * were called inactive; ? = inconclusive; . = no result given; [ ] = dose if it differs, or a comment. Unless noted, calls come from the whole dose curve; as a rule, active = well fitted curve in the direction sought with a large enough effect; inconclusive = small, poorly fitted or top-dose-only effect, or another doubt; inactive = no such curve, though single readings can be large; an effect the other way counts as inactive or inconclusive.
SMILES,D1 PAM,TRHR agonist,Epigenetic derep,D1 antag,D1 ag,TRHR PAM,others
CCC(C(=O)N1CCN(c2ccccc2)CC1)n1nc(C)c2sc3ccccc3c2c1=O (centres undefined),-2.2,0.1,-5.1%,-3.7,4.7,-7.6,
O=C(NCc1cccc(F)c1)C1CCN(c2nn3cc(-c4ccc(F)cc4)nc3s2)CC1,0.9,0.3,2.1%,-5.6,1.0,13.3,
Cc1ccccc1Cn1cnc2nc3c(cc2c1=O)CC(C)CC3 (centres undefined),-3.4,0.1,3.4%,6.5,3.3,3.5,
COc1ccc(CNc2nc(-c3ccccc3)nn2C(=O)c2cccs2)cc1,-0.2,8.7,0.0%,8.7,36.9*,-6.2,
CO[C@@H]1COC(=O)C/C=C\[C@@H](C)[C@H](OC)COC(=O)[C@H](COCc2ccccc2)NC(=O)C/C=C\[C@H]1C,.,.,-1.6%[10.1 µM],.,.,.,
COc1ccc(C(=O)NC2(C(F)(F)F)C(=O)NC(C)=C2C#N)cc1OC (centres undefined),2.5,0.5,2.8%,2.7,4.2,-3.9,
CC(=O)c1cc2c(cc1NS(=O)(=O)c1ccccc1)OCO2,12.2,-0.1,-3.6%,17.2,3.4,0.2,
COc1ccc(C(=O)/C=C/Sc2nc3ccccc3o2)cc1,-4.9,2.0,?,2.8,3.0,-4.8,C127i cell count=10.0%;HCC4017 tox=7.91µM*;H358 viab=7.91µM*
COc1cccc(CNC(=O)Cn2c(=O)oc3cc(S(=O)(=O)N4CCCC4)ccc32)c1,-3.2,0.4,0.7%,-31.3*,5.2,1.4,
Cc1cc(C)cc(Nc2nc3c(S(=O)(=O)c4cccc(Cl)c4)nnn3c3ccsc23)c1,-5.5,0.0,-0.4%,3.8,1.3,6.6,
Cc1cc(NC(=O)C2CCCN(S(=O)(=O)c3cccc4nonc34)C2)ccc1Br (centres undefined),-0.4,-1.3,?,2.2,2.1,-5.2,C127i cell count=31.6µM*
O=[N+]([O-])/C(C=Nc1ccccc1O)=C\Nc1ccccc1O,0.5,1.5,?,12.3,3.2,-2.0,C127i cell count=4.0%;HCC4017 tox=-11.3%;H358 viab=?
O=C(NN1C(=O)c2ccccc2NC1c1ccc([N+](=O)[O-])o1)c1ccc([N+](=O)[O-])cc1 (centres undefined),-6.3,1.1,10µM*,-15.2,0.4,-5.4,C127i cell count=9.0%;HCC4017 tox=?;H358 viab=?
COc1ccc(Nc2nc3c(S(=O)(=O)c4ccccc4)nnn3c3ccc(Cl)cc23)cc1,-2.9,1.3,?,-19.6,0.5,5.4,C127i cell count=4.0%
COCCCNC(=O)C1CCN(c2nc(C)cc(C)n2)CC1,0.7,0.7,2.6%,24.0,1.9,36.5*,
COc1ccc(C(=O)/C=C/c2cc(OC)c(O)c(OC)c2)c(F)c1,-3.8,-2.4,-3.2%,-5.1,52.3*,6.2,
